Measurements reported in PubChem BioAssay.
The source made the active and inactive calls.

Experiments:
[1] = E. coli DRC41 culture turbidity changes, primary screen, E. coli filamentation inducer project, strain DRC41, OD650, 48 h (AID 1152);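 also: E. coli MC1000 strain DRC41 lacking acrAB efflux pump and sulA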; conditions: E. coli DRC41 (acrAB sulA), higher = more signal, called active from +8 up or from −8 down
[2] = small-molecule binders of probe aLefty1, primary screen, biochemical, small-molecule microarray, 635/667 nm fluorescence (AID 1153); conditions: higher = more signal;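 also: score merges spot fluorescence with signal-to-noise ratio from the scanned slide images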
[3] = PSAC antagonists in infected red cells, primary screen, cell-based, P. falciparum Indochina, OD700, 1 h (AID 1154); conditions: P. falciparum Indochina infected RBC osmotic lysis, higher = more signal, called active from +8 up or from −8 down
[4] = PSAC antagonists in infected red cells, primary screen, cell-based, P. falciparum Indochina, OD700, 2 h (AID 1155);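 also: lysis reports solute entry through the parasite surface anion channel PSAC; channel blockers reduce lysis of infected cells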; conditions: P. falciparum Indochina infected erythrocytes, osmotic lysis OD700; higher = more signal, called active from +8 up or from −8 down
[5] = osmotic lysis modulators in infected erythrocytes, primary screen, PSAC antagonist project, cell-based, P. falciparum Indochina, OD700, 3 h (AID 1156); conditions: higher = more signal, called active from +8 up or from −8 down
[6] = PSAC antagonists in infected red cells, primary screen, cell-based, P. falciparum Indochina, OD700, 18 h (AID 1157); conditions: P. falciparum Indochina infected erythrocytes, osmotic lysis OD700, 18 h; higher = more signal, called active from +8 up or from −8 down
[7] = modulators of S6 phosphorylation in cells, primary screen, cell-based, A549, cytoblot, luminescence, serum-stimulated (AID 1158); conditions: A549 phospho-S6 cytoblot, 5 h, higher = more signal;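 also: serum-stimulated A549 lung adenocarcinoma cells; signal is phosphorylated S6 detected by cytoblot immunostaining with HRP secondary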
[8] = molecular target: NADPH oxidase 2 (Homo sapiens) (UniProt P04839); assay: NOX2-dependent H2O2 signal modulators, primary screen, NOX inhibitor project, cell-based, HEK293-NOX2, PMA-stimulated, Amplex Red fluorescence (AID 1159); conditions: 45 min, higher = more signal, called active from +8 up or from −8 down; also: test concentration not given here
Sequence of NADPH oxidase 2 (Homo sapiens) (P04839 whole entry, looked up): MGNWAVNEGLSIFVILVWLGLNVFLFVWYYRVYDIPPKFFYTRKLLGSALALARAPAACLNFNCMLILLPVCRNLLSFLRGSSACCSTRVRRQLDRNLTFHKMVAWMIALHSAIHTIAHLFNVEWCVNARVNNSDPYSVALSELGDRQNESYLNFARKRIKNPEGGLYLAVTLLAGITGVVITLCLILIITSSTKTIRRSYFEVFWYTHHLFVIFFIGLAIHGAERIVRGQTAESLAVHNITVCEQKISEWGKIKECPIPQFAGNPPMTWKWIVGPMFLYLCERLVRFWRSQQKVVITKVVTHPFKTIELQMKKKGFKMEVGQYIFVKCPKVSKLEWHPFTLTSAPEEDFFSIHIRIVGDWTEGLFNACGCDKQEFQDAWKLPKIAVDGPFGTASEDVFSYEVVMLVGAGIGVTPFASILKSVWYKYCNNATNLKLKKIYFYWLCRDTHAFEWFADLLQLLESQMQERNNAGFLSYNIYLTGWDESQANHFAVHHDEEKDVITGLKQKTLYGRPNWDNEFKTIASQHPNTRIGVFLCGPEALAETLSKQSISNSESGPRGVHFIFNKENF

[9] = molecular target: NADPH oxidase 4 (Homo sapiens) (UniProt Q9NPH5); assay: NOX4-dependent H2O2 signal modulators, primary screen, NOX inhibitor project, cell-based, HEK293-NOX4, tetracycline-induced, Amplex Red fluorescence (AID 1160); conditions: 45 min, higher = more signal, called active from +8 up or from −8 down
Sequence of NADPH oxidase 4 (Homo sapiens) (Q9NPH5 whole entry, looked up): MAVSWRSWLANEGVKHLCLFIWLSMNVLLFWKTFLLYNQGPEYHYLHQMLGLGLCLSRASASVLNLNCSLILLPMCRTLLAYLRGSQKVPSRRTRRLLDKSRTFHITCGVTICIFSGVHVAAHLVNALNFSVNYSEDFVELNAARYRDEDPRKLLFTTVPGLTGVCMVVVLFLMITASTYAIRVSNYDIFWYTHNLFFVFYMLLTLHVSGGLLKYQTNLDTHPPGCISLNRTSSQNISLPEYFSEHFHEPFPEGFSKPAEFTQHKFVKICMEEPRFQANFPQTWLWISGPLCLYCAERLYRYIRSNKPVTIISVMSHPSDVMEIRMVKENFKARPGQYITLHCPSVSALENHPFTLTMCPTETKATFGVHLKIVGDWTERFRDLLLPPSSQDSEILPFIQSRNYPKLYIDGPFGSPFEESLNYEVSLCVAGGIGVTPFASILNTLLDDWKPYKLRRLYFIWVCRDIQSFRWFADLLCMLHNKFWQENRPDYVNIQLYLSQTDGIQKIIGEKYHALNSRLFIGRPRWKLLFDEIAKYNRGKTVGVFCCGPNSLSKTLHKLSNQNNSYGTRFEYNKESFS

[10] = molecular target: NADPH oxidase 5 (Homo sapiens) (UniProt Q96PH1); assay: NOX5-dependent H2O2 signal modulators, primary screen, NOX inhibitor project, cell-based, HEK293-NOX5, Amplex Red fluorescence (AID 1161); conditions: HEK293-NOX5, ionomycin, 45 min, higher = more signal
Sequence of NADPH oxidase 5 (Homo sapiens) (Q96PH1 whole entry, looked up): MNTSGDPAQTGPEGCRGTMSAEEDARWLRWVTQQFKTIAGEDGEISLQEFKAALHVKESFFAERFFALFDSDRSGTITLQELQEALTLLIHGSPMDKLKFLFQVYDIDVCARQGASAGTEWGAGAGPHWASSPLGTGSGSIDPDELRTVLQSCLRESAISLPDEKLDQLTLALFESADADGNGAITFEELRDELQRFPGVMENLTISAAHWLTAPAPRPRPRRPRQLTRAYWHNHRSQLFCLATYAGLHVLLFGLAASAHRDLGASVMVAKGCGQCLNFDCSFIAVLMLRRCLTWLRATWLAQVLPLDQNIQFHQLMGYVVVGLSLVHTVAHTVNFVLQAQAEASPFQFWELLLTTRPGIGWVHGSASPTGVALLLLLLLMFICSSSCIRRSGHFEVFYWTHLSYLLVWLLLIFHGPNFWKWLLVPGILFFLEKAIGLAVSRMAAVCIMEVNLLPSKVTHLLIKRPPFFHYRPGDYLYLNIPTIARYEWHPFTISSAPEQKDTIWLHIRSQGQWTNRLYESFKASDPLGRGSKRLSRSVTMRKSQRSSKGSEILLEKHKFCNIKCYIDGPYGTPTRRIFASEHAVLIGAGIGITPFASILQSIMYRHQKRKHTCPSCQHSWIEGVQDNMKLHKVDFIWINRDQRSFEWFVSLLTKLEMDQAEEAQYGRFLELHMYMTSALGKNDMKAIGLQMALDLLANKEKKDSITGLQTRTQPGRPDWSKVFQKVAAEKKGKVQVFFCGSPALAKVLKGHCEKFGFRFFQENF

Row | Compound | z-score [1] | composite z-score [2] | z-score [3] | z-score [4] | z-score [5] | z-score [6] | z-score [7] | z-score [8] | z-score [9] | z-score [10]
1 | COC(=O)[C@@H]1N=C(c2ccc(OCCCO)cc2)O[C@@H]1c1ccccc1 | 0.813 (inactive) | -0.717 | 24.5 (active) | 12.5 (active) | -1.03 (inactive) | 0.82 (inactive) | 0.264 | -0.499 (inactive) | 1.02 (inactive) | -0.273
2 | Cc1ccc(NN2C(C(O)c3c(F)cccc3Cl)C=CC3C(=O)N(C4CCCCC4)C(=O)C32)cc1 (stereo not given) | 0.0905 (inactive) | 0.23 | 12.9 (active) | 1.86 (inactive) | 2.45 (inactive) | 0.902 (inactive) | -0.319 | -1.41 (inactive) | -0.336 (inactive) | -1.67
3 | CC1CC/C=C\[C@H]2OC34C=CCN(c5ccc(Cl)cc5)C(=O)[C@H]3N(C(C)CO)C(=O)[C@]4(C)C2C(=O)O1 (stereo not given in full) | 0.346 (inactive) | -0.284 | 0.685 (inactive) | 0.67 (inactive) | 0.335 (inactive) | 0.281 (inactive) | 0.116 | 0.889 (inactive) | -0.383 (inactive) | 1.17
4 | CCOC(=O)C1=CC[C@@H](c2ccccc2F)N(S(=O)(=O)c2ccc(C)cc2)[C@H]1c1ccccc1 | -1.33 (inactive) | -0.0544 | 0.353 (inactive) | 1.17 (inactive) | 0.0175 (inactive) | 0.338 (inactive) | -0.445 | 0.941 (inactive) | 0.6 (inactive) | 2.18
5 | CN(C)CCCCCCNC(=O)[C@@H]1C[C@@H]2C(=O)N3CCC[C@H]3C(=O)N2[C@@H]1c1cccc(OCCO)c1 | -0.305 (inactive) | 0.0231 | 3.6 (inactive) | 0.456 (inactive) | 0.77 (inactive) | 0.448 (inactive) | -0.701 | 1.03 (inactive) | -0.884 (inactive) | 0.837
6 | COc1ccc([Si](C)(C)[C@H]2[C@H](CC(=O)N3CCC[C@H]3CO)O[C@@]3(C(=O)N(Cc4ccc(N5CCOC5=O)cc4)c4ccccc43)[C@@H]2C)cc1 | 0.397 (inactive) | 0.298 | 9.5 (active) | 1.8 (inactive) | 0.088 (inactive) | 0.746 (inactive) | 0.0491 | 1.94 (inactive) | -0.0662 (inactive) | 3.78
7 | C=C[C@@H](OC)[C@H](OC(=O)Nc1ccc(OC)cc1)c1ccc(O)c(F)c1 | 0.308 (inactive) | 0.0774 | 3.98 (inactive) | 0.517 (inactive) | 0.241 (inactive) | 0.475 (inactive) | -0.012 | -1.79 (inactive) | 0.787 (inactive) | 3.63
8 | CO[C@H]1O[C@H](CO)[C@@H](OC(=O)Nc2ccc3c(c2)OCO3)[C@H](OC(=O)Nc2ccc3c(c2)OCO3)[C@@H]1OC(=O)Nc1ccc2c(c1)OCO2 | -0.53 (inactive) | 0.26 | 11 (active) | 1.62 (inactive) | 1.55 (inactive) | 0.742 (inactive) | -0.563 | -1.32 (inactive) | -1.19 (inactive) | -1.57
9 | CCCCC(CC)C(O)C1C=CC2C(=O)N(C)C(=O)C2N1Nc1ccccc1 (stereo not given) | -1.34 (inactive) | 0.443 | 0.755 (inactive) | 0.916 (inactive) | -0.0492 (inactive) | 0.827 (inactive) | -0.778 | -1.45 (inactive) | -3.67 (inactive) | -3.2
10 | [N-]=[N+]=Nc1ccccc1C[C@]1(C(=O)O)COC(c2ccc(OCCCO)cc2)=N1 | -0.541 (inactive) | 0.199 | 23.9 (active) | 8.27 (active) | 4.11 (inactive) | 0.935 (inactive) | -0.103 | -2.44 (inactive) | -0.992 (inactive) | -2.7
11 | CN(C)C(=O)[C@]1(Cc2ccccc2CN=[N+]=[N-])N=C(c2ccc(OCCCO)cc2)O[C@@H]1c1ccccc1 | -0.532 (inactive) | 0.457 | 27.1 (active) | 22.9 (active) | 1.76 (inactive) | 0.96 (inactive) | 1.87 | -4 (inactive) | -2.05 (inactive) | -1.94
12 | CC1CC/C=C\[C@H]2OC34C=CCN(c5ccc6ccccc6c5)C(=O)[C@H]3N(CCCO)C(=O)[C@@H]4C2C(=O)O1 (stereo not given in full) | -0.866 (inactive) | -0.138 | 1.33 (inactive) | 0.398 (inactive) | -0.0069 (inactive) | 0.357 (inactive) | -0.0819 | 1.84 (inactive) | -1.18 (inactive) | 2.84
13 | CCCCC=C[C@@H](NC(=O)OCc1ccccc1Cl)c1ccccc1 | -2.07 (inactive) | 2.4 | 0.278 (inactive) | 0.894 (inactive) | 0.806 (inactive) | 0.887 (inactive) | -0.0327 | 0.027 (inactive) | -0.52 (inactive) | 1.24
14 | COC(=O)c1c(CC[C@@H](CO)NC(=O)N2CCC[C@H]2Cn2cc(C3(O)CCCCC3)nn2)oc(C(C)=O)c1C(=O)OC | -0.955 (inactive) | -0.101 | 1.35 (inactive) | 0.092 (inactive) | 1.14 (inactive) | 0.163 (inactive) | -0.0302 | -0.645 (inactive) | -0.981 (inactive) | -1.37
15 | C=C(/C(=C/C[C@H](OC(C)=O)c1ccc(CO)o1)c1cnc2ccccc2c1)C(C)C | -0.0554 (inactive) | 0.215 | 3.56 (inactive) | 0.625 (inactive) | 0.589 (inactive) | 0.0124 (inactive) | 0.38 | -0.306 (inactive) | -0.246 (inactive) | -0.219
16 | COc1ccc([Si](C)(C)[C@H]2[C@H](CC(=O)N(CCO)Cc3ccccc3)O[C@@]3(C(=O)N(C)c4c(Br)cc(C)cc43)[C@@H]2C)cc1 | -0.0939 (inactive) | 0.0774 | 18.4 (active) | 3.21 (inactive) | 0.0319 (inactive) | 1.11 (inactive) | 1.83 | -2.5 (inactive) | -0.577 (inactive) | -0.876
17 | COCCOC(=O)N1C(=O)[C@@]2(c3cc(C#CC4(O)CCCCCC4)ccc31)[C@H](c1ccc(O)cc1)N1[C@H](c3ccccc3)[C@H](c3ccccc3)OC(=O)[C@H]1[C@@H]2C(=O)N1CCN(c2ncccn2)CC1 | -0.533 (inactive) | 0.477 | 0.138 (inactive) | 0.525 (inactive) | -0.166 (inactive) | -0.0236 (inactive) | 0.159 | 1.54 (inactive) | 0.996 (inactive) | 1.11
18 | CCOC(=O)C[C@H]1[C@H](OC(=O)c2ccccc2-c2ccccc2)[C@@H](NC(=O)c2ccc3ccccc3n2)c2cc(OCCCO)ccc2N1C(=O)Cc1ccc(OC)cc1 | -0.783 (inactive) | 0.0986 | 5.91 (inactive) | 1.11 (inactive) | -0.0433 (inactive) | 0.549 (inactive) | -0.303 | 0.0348 (inactive) | 1.25 (inactive) | 0.76
19 | COc1ccc([Si](C)(C)[C@@H]2[C@@H](CCO)O[C@]3(C(=O)N(Cc4cccc(NC(=O)[C@H](C)O)c4)c4ccccc43)[C@H]2C)cc1 | -1.19 (inactive) | 0.286 | 9.14 (active) | 2.91 (inactive) | -1.04 (inactive) | 1.35 (inactive) | -0.472 | -0.881 (inactive) | 0.436 (inactive) | -0.256
20 | Cn1cccc1C(O)C1C=CC2C(=O)N(c3ccccc3)C(=O)C2N1Nc1ccccc1 (stereo not given) | -0.548 (inactive) | 0.358 | 2.42 (inactive) | 1.31 (inactive) | 0.361 (inactive) | 1.44 (inactive) | -0.55 | -1.34 (inactive) | -1.94 (inactive) | -1.81
21 | COc1ccc(CCNC(=O)[C@@H]2c3ccccc3C(=O)N(C3CCCCC3)[C@H]2c2ccc(CO)cc2)cc1 | -0.71 (inactive) | -0.0149 | 2.58 (inactive) | 0.163 (inactive) | 1.71 (inactive) | 0.0567 (inactive) | 0.491 | -0.415 (inactive) | -0.546 (inactive) | -2.31
22 | CCCNC(=O)[C@@H]1c2ccccc2C(=O)N(Cc2ccc(OC(F)(F)F)cc2)[C@H]1c1ccc(CO)cc1 | 0.52 (inactive) | -0.0099 | 1.23 (inactive) | -0.146 (inactive) | 1.03 (inactive) | -0.406 (inactive) | 0.289 | -0.62 (inactive) | 0.184 (inactive) | 1.75
23 | COc1ccc(C#Cc2ccc3c(c2)[C@]2(C(=O)N3)[C@H](C(=O)O)[C@H]3C(=O)O[C@H](c4ccccc4)[C@H](c4ccccc4)N3[C@@H]2c2ccc(O)cc2)cc1 | 0.384 (inactive) | 0.174 | -2.35 (inactive) | -2.47 (inactive) | -8.72 (active) | -2.8 (inactive) | 2.29 | 0.479 (inactive) | -3.77 (inactive) | -1.13
24 | C=C(C(=O)CC[C@H](OC(=O)c1ccccc1-c1ccccc1C(=O)O)c1cccc(OCCO)c1)C(C)C | -0.567 (inactive) | -0.328 | 4.87 (inactive) | 0.857 (inactive) | 2.06 (inactive) | 0.503 (inactive) | 0.0988 | 1.49 (inactive) | 0.361 (inactive) | -1.48
25 | CN(C)C(=O)[C@]1(CCC(=O)OC(C)(C)C)N=C(c2ccc(OCCCO)cc2)O[C@@H]1c1ccccc1CN=[N+]=[N-] | 0.636 (inactive) | -0.182 | 29.8 (active) | 25.2 (active) | 2.29 (inactive) | 3.77 (inactive) | -0.175 | 0.629 (inactive) | 2.22 (inactive) | 1.19
26 | CCCCCN1CC=CC23O[C@@H]4C=CCCOC(=O)C4[C@H]2C(=O)N(CCCCCCO)[C@@H]3C1=O (stereo not given in full) | 0.457 (inactive) | -0.324 | 1.07 (inactive) | 0.705 (inactive) | 1.01 (inactive) | 0.407 (inactive) | 1.59 | 1.27 (inactive) | -0.0418 (inactive) | 2.08
